# Source: PubChem BioAssay (several laboratories)
# PP1 inh = PP1-alpha phosphatase inhibitors, primary screen, counter-screen for PP5 inhibitor project, biochemical, fluorescence, OMFP substrate, single point. Serine/threonine-protein phosphatase PP1-alpha catalytic subunit (Homo sapiens), P62136. purified PP1alpha. inhibition, % at 6.7 µM. 320,000 compounds, 0.9% hits. AID 2235, 2010;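 active = inhibition above the mean inhibition of all tested compounds plus 3 SD, computed separately for each screening campaign, cut at about 15% in these data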
# ALR H2O2 inh = inhibitors of human ALR sulfhydryl oxidase, primary screen, biochemical, H2O2 detection, HRP-luminol luminescence, single point | purified ALR, DTT oxidation | FAD-linked sulfhydryl oxidase ALR (Homo sapiens), P55789 | inhibition, % (test concentration not listed) | 290,000 compounds, 3.8% hits;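 active = mean replicate inhibition above about 79%, with every replicate also reaching it, limit read from the data; inconclusive = only one of the two criteria met; inactive = mean below limit and not every replicate reaching it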
# PP5 primary = PP5 phosphatase inhibitors, primary screen, biochemical, fluorescence. inhibition, % at 6.7 µM. purified PP5c, OMFP substrate fluorescence. AID 1987, 2009. 320,000 compounds, 0.18% hits;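 active = inhibition above the campaign's mean inhibition across all tested compounds plus 3 SD, cut at about 9.5% in these data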;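 also: 0% = DMSO only and 100% = 100 µM cantharidin control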
# Target sequence (P53041 whole entry, looked up): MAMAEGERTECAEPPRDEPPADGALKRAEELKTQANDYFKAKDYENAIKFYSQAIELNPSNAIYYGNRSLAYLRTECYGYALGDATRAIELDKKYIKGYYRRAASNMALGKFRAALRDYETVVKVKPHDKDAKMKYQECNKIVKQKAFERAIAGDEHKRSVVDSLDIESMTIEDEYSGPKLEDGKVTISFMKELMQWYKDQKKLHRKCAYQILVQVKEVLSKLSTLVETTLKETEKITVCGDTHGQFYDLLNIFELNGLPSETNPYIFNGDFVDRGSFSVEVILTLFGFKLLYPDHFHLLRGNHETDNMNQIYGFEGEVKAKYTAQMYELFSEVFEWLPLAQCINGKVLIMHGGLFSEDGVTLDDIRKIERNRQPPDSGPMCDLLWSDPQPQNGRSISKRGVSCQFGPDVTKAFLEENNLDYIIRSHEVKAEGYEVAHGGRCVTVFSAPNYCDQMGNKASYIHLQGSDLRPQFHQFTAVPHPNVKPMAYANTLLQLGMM
# CSC inhib = cancer stem cell viability inhibitors, primary screen, luminescence; cancer stem cell-like cells viability; 300,000 compounds, 1.1% hits; AID 2717, 2010; inhibition, % at 7.5 µM; in the data active = inhibition above about 75%; inconclusive = no clear call, values can overlap the other calls; tested in HMLE shEcad cells
# Calb FLC = C. albicans growth inhibition with fluconazole, primary screen, CaCi-2 strain, Alamar Blue fluorescence; C. albicans CaCi-2 (fluconazole-resistant clinical isolate) + fluconazole, 48 h; growth inhibition, % (no concentration beside the values); 300,000 compounds, 0.57% hits;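 active = growth inhibition above about 58% in most replicates, limit read from the data, passing the limit was not always enough; inconclusive = exactly half the replicates above a set limit; inactive = most replicates below a set limit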;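 also: all wells also contain fluconazole at 8 µg/ml as a sub-toxic cotreatment; 0% = median of DMSO wells and 100% = median of geldanamycin control wells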
# Starred values were filed as active, the others as inactive; u = inconclusive; x = not tested or not shown; + = active, no number. An excerpt weighted towards active compounds, which were near 5.4% of everything screened.
SMILES,PP1 inh,ALR H2O2 inh,PP5 primary,CSC inhib,Calb FLC
O=C(NNC(=S)NC(=O)c1ccccc1[N+](=O)[O-])c1ccccc1,1,12,1,3,10
CCOC(=O)c1[nH]c2ccccc2c1N=CN(C)C,0,99*,4,6,-5
COc1ccc(NC(=O)CSc2nc3[nH]c(=O)cc(O)c3s2)c(OC)c1,-3,41,-1,x,x
Cc1nc2nc[nH]n2c(=O)c1CCOC(=O)c1ccccc1F,2,14,0,-5,-11
Cn1c(=O)c2c(nc3n2CCS3)n(C)c1=O,-3,-7,2,-8,4
S=C(Nc1ccccc1)Nc1nc2ccccc2n1CCOc1ccc(Cl)cc1,7,14,0,+,92*
COc1cc(NC(=O)CSc2nc3c(c(=O)[nH]2)CCCC3)cc(OC)c1OC,-5,x,-2,5,13
CCCN(CCC)S(=O)(=O)c1ccc(C(=O)Nc2nnc(COC)o2)cc1,11,54,2,21,-11
C#CCOCCOCCOCCNc1nc(N2CCN(C(=O)CCCCCCCCCCNC(=O)Cn3cc(CCCCCN)nn3)CC2)nc(N2CCN(C(=O)CCCCCCCCCCNC(=O)[C@@H]([C@H](C)O)n3cc(C)nn3)CC2)n1,9,-23,-1,10,x
O=C(NCc1ccccc1)C(=O)NCC(c1ccco1)N1CCOCC1 (stereo not given),0,-4,-1,-2,-11
CCCc1cc(NCCCN(C)C)n2c(nc3ccccc32)c1C#N,-1,-35,-1,-10,-1
Cc1ccc(NC(=O)CSc2nc(=O)n(CCCN3CCOCC3)c3c2CCCC3)cc1F,2,97*,-1,-8,1
O=C(CN1CCN(C/C=C/c2ccccc2)CC1)NC(=O)NC1CCCCC1,3,3,-4,16,-6
COCCn1c(SCC(=O)c2ccccc2)nc2c(c1=O)SC(C)C2 (stereo not given),-2,99*,3,-9,16
O=C(CSc1nc(Cc2ccccc2)nc2ccccc12)Nc1ccc2c(c1)OCCO2,2,55,2,x,7
COC(=O)CNC(=O)c1ccc(=O)oc1,0,-8,1,-3,-1
COc1ccc(N2CCN(c3ncnc4c3[nH]c3ccccc34)CC2)cc1,0,43,3,9,-3
CCn1c(SCC(=O)Nc2nc(-c3ccc(C)cc3)cs2)nnc1-c1ccccc1,8,4,2,19,-1
CCCCCCCc1c(C#N)c(N)[nH]c(=S)c1C#N,4,96*,-1,8,-2
COc1cc(/C=N/NC(=O)c2cc(-c3ccc4c(c3)OCO4)n[nH]2)ccc1O,-1,91*,3,75*,-7
Cc1cc(C)n2nc(C(=O)N/N=C/c3ccc(O)cc3)nc2n1,-1,99*,2,-5,23
CS(=O)(=O)Cc1nc2ccccc2oc1=O,4,99*,-1,4,-3
COC(=O)c1[nH]c2ccccc2c1NC(=O)C(C)N1CCOCC1 (stereo not given),-1,-2,0,-6,-2
Cc1ccc(S(=O)(=O)Nc2ccccc2CNC2CCCCC2)cc1,-2,1,-2,-4,-6
CCc1ccc(-c2nc(CS(=O)CC(=O)NCc3cccnc3)c(C)o2)cc1 (stereo not given),2,99*,-1,12,2
SMILES,PP1 inh,ALR H2O2 inh,PP5 primary,CSC inhib,Calb FLC
CC(C)(C)SCCNC(=O)c1ccc(CN2CCc3ccccc3C2)cc1,2,x,1,2,-8
O=c1[nH]cccc1-c1nc2ccccc2n1Cc1ccc(F)cc1,-3,-10,2,0,-1
CCOC(=O)C1CCCN(C(=O)c2ccc(NC(=O)CC3SC(N4CCCC4)=NC3=O)cc2)C1 (stereo not given),-2,x,1,-5,2
CC1(c2nnc(Cc3ccccc3)o2)CC(c2ccc(Br)cc2)=NO1 (stereo not given),16*,x,1,18,-9
COc1ccccc1OCCNC(=O)/C=C/c1ccc([N+](=O)[O-])cc1,0,-16,1,-10,0
CCOC(=O)C1=C(C)NC(=O)C1CC(=O)Nc1ccccc1 (stereo not given),-3,96*,-2,-9,0
O=C(c1cccc(-c2ccc(O)cc2)c1)N1CCOCC1,-2,99*,1,-5,1
O=C(COC(=O)c1ccccc1Nc1ccccc1)NCc1ccccc1,2,97*,-1,2,4
CCOC(=O)C(C(C)=O)c1c(Br)c(O)c(O)c2c(C(=O)c3ccc(C)cc3)coc12 (stereo not given),11,-7,3,103*,15
Cc1ccc2c(c1)N/C(=C(\C=C(/Cl)[N+](=O)[O-])[N+](=O)[O-])N2,-4,5,0,-1,38
O=[N+]([O-])c1cc(C(F)(F)F)ccc1N1CCC(O)CC1,0,3,1,-9,3
Cc1ccc(NC(=O)c2cccc(C(=O)Nc3ccc(C)cc3C(=O)O)c2)c(C(=O)O)c1,6,99*,1,3,-2
Cc1ccc(-c2csc(N=C(N)N)n2)c(C)c1,4,68,0,-3,4
O=C(NC(CC(=O)N1CCN(c2ccccc2O)CC1)c1ccccc1)c1ccccc1Cl (stereo not given),1,99*,-1,x,x
O=C(CSc1nnc(-c2ccco2)c(-c2ccco2)n1)Nc1ccccc1,4,99*,1,-8,7
O=C(NCc1n[nH]c(=S)n1-c1ccc(Cl)c(Cl)c1)c1ccco1,-4,85*,1,-2,-3
COc1ccc(/C=N/NC(=O)c2cccnc2)cc1O,1,88*,1,4,-23
Nc1nc2ccc(O)cc2s1,-2,99*,2,-1,30
c1ccc2c(Nc3ccc4c(c3)OCCO4)c3c(nc2c1)CCCC3,-1,90*,2,-7,-3
O=C(/C=C/c1ccc(F)cc1)Nc1nc2ccccc2[nH]1,5,-24,1,2,0
Cc1ccn2c(Nc3ccccc3C)c(-c3cccnc3)nc2c1,1,97*,2,-12,31
COc1cccc(C(=O)NNC(=O)c2ccc3ccccc3c2O)c1,-3,21,-2,9,102*
Cc1ccc(-c2ccc(/C=N/NC(N)=S)o2)cc1,-12,-6,2,25,-3
CCOC(=O)c1c(NC(=O)/C=C/c2ccc3c(c2)OCO3)sc(C)c1CC,-1,0,2,122*,-6
Cc1ccc(NC(=O)C2CCCN2C(=O)OCc2ccccc2)c(O)c1 (stereo not given),0,86*,1,9,3
O=C(Nc1ccc2ccccc2n1)c1ccc(Cl)cc1,-3,1,0,14,6
COc1ccc2o/c(=N\O)c(C(=O)Nc3ccccc3OC)cc2c1,-6,0,1,-6,-9
COc1ccc(-c2sc3cc(OC)c(OC)cc3c2C#CCCO)cc1,6,0,3,64,x
